This passage reports binding signal results from publication PMC8384837, “Expanding the binding specificity for RNA recognition by a PUF domain”.

Holding throughout (assay): yeast three-hybrid, YBZ-1, SC-Leu-His + 0.5 mM 3-AT, 4 days
What all share (settings): tags: N-Gal4 AD-HA kept; label: inside an RPR1-promoter hybrid RNA with tandem MS2 sites; ssRNA

For one experiment, the target named is PUM1 PUF domain R7-ARR (Homo sapiens, UniProt Q14671 828-1176, S1079A;N1080R;E1083R). In outline: (§1)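 Pumilio-1 PUF domain libraries, randomized at the three base-contacting residues of each repeat, were co-expressed with matching RNA elements from a centromeric plasmid in strain YBZ-1, which carries a LexA–MS2 coat fusion and a HIS3 reporter. Transformants grew for four days on SC-Leu (input) or on SC-Leu-His + 0.5 mM 3-AT (selection), and the repeat regions were PCR-amplified and Illumina-sequenced. The interaction score is the log change in variant frequency from input to selection. That logarithm is base 2, with a pseudocount of 1 where a variant was absent.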

The next experiment deals with PUM1 PUF domain R7-EPG (Homo sapiens, UniProt Q14671 828-1176, S1079E;N1080P;E1083G). Put shortly: as §1
For another experiment, the target named is PUM1 PUF domain R4-FNC (Homo sapiens, UniProt Q14671 828-1176, N971F;H972N;Q975C). Put shortly:
as §1

For the next experiment, the target named is PUM1 PUF domain R4-PFL (Homo sapiens, UniProt Q14671 828-1176, N971P;H972F;Q975L). Put shortly:
as §1

Another experiment deals with PUM1 PUF domain R4-SHS (Homo sapiens, UniProt Q14671 828-1176, N971S;Q975S). Put shortly:
as §1

The target in a further experiment is T1, PUM1 PUF domain R6-GWE (Homo sapiens, UniProt Q14671 828-1176, N1043G;Y1044W;Q1047E).
T1 sequence: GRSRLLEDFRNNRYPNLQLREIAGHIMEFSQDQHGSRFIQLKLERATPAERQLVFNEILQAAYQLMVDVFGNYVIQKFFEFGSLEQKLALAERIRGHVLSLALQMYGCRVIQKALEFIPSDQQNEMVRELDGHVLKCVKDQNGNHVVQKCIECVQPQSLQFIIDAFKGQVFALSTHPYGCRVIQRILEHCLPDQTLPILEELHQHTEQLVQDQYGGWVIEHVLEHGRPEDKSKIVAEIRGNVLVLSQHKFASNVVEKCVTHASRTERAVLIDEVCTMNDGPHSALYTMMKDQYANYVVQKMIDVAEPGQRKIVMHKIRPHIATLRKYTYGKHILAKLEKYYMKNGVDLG
In outline:
as §1

The next experiment addresses T2, PUM1 PUF domain R6-IFC (Homo sapiens, UniProt Q14671 828-1176, N1043I;Y1044F;Q1047C).
T2 sequence: T1 sequence with G216I, W217F, E220C
Put shortly: as §1

The target of the next experiment is PUM1 PUF domain R3-SAE (Homo sapiens, UniProt Q14671 828-1176, C935S;R936A;Q939E). Put shortly:
as §1

For a further experiment, the target named is PUM1 PUF domain R8-RFY (Homo sapiens, UniProt Q14671 828-1176, N1122R;Y1123F;Q1126Y). Put shortly: as §1
The target of the next experiment is PUM1 PUF domain R2-DWC (Homo sapiens, UniProt Q14671 828-1176, N899D;Y900W;Q903C). Put shortly:
as §1

Residue numbers refer to the chain shown, from its start.

Turning to “GGCUAGAACUAGUGGAUCCCCCGGCGCCCGGCGGCUCGAGCCCGGGUAAGUUUAAAUAGUCUGCAUGCCGCCGGGCGCCAUGCCUGCAGGUCGACUCUAGAAAACAUG”, the binding signal in the experiment with PUM1 PUF domain R7-ARR and in the experiment with PUM1 PUF domain R7-EPG was 3.69 log2 enrichment (interaction score) throughout.
For “GGCUAGAACUAGUGGAUCCCCCGGCGCCCGGCGGCUCGAGCCCGGGUAAGUGUAUAUAGUCUGCAUGCCGCCGGGCGCCAUGCCUGCAGGUCGACUCUAGAAAACAUG”, the figures for the binding signal in the experiment with PUM1 PUF domain R4-FNC, in the experiment with PUM1 PUF domain R4-PFL and with PUM1 PUF domain R4-SHS were 3.02 log2 enrichment (interaction score), 4.21 log2 enrichment (interaction score) and 6.15 log2 enrichment (interaction score), respectively.
Consider “GGCUAGAACUAGUGGAUCCCCCGGCGCCCGGCGGCUCGAGCCCGGGUAAGUGGAAAUAGUCUGCAUGCCGCCGGGCGCCAUGCCUGCAGGUCGACUCUAGAAAACAUG”, for which the binding signal in the experiment with PUM1 PUF domain R6-GWE was 5.02 log2 enrichment (interaction score).
As to “GGCUAGAACUAGUGGAUCCCCCGGCGCCCGGCGGCUCGAGCCCGGGUAAGUGAAAAUAGUCUGCAUGCCGCCGGGCGCCAUGCCUGCAGGUCGACUCUAGAAAACAUG”, the binding signal with PUM1 PUF domain R6-IFC is 5.44 log2 enrichment (interaction score).
Take “GGCUAGAACUAGUGGAUCCCCCGGCGCCCGGCGGCUCGAGCCCGGGUAAGUGUAAGUAGUCUGCAUGCCGCCGGGCGCCAUGCCUGCAGGUCGACUCUAGAAAACAUG”: the binding signal with PUM1 PUF domain R3-SAE was 4.99 log2 enrichment (interaction score).
As to “GGCUAGAACUAGUGGAUCCCCCGGCGCCCGGCGGCUCGAGCCCGGGUAAGUCUAAAUAGUCUGCAUGCCGCCGGGCGCCAUGCCUGCAGGUCGACUCUAGAAAACAUG”, the binding signal with PUM1 PUF domain R7-ARR is 3.14 log2 enrichment (interaction score).
For the sequence “GGCUAGAACUAGUGGAUCCCCCGGCGCCCGGCGGCUCGAGCCCGGGUAAGCGUAAAUAGUCUGCAUGCCGCCGGGCGCCAUGCCUGCAGGUCGACUCUAGAAAACAUG”, the binding signal with PUM1 PUF domain R8-RFY was 5.49 log2 enrichment (interaction score).
For “GGCUAGAACUAGUGGAUCCCCCGGCGCCCGGCGGCUCGAGCCCGGGUAAGUGUAAAAAGUCUGCAUGCCGCCGGGCGCCAUGCCUGCAGGUCGACUCUAGAAAACAUG”, the binding signal in the experiment with PUM1 PUF domain R2-DWC is 7.69 log2 enrichment (interaction score).
